This passage reports activation results from PubChem BioAssay AID1032 (The Scripps Research Institute Molecular Screening Center, 2008).

The campaign covered roughly 200,000 compounds. About 670 (0.34%) were called active. Many of the other results were omitted from the sample, so actives are more common in it than they were. A number with no mark means an inactive call. No stated cut-off is given here; in the data, active means activation above about 22%; inactive means the rest.

Sequence of Peroxisome proliferator-activated receptor gamma (Homo sapiens) (P37231 whole entry, looked up, the tested form may be a part): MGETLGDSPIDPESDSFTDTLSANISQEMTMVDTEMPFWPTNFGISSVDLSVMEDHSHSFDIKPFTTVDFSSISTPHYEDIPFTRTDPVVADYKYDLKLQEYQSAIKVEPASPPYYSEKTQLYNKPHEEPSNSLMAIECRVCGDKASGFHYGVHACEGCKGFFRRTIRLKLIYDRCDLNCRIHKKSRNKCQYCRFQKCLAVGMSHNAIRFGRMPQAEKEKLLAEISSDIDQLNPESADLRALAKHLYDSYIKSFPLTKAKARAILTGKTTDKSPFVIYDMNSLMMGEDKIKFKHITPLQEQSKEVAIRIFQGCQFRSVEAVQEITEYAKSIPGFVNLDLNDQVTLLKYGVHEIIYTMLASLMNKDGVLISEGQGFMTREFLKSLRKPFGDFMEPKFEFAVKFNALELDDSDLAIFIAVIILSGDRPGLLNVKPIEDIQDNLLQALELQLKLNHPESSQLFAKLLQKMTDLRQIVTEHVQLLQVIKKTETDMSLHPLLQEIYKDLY

The assay has as its target Peroxisome proliferator-activated receptor gamma (Homo sapiens) (UniProt P37231). As to the kind of experiment: agonists of PPARg-SRC-2 recruitment, primary screen, biochemical, HTS (AID 1032).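 Further: 0% = vehicle and 100% = reference agonist.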 As to conditions: PPARgamma LBD-SRC-2 recruitment, at 8 µM, hits give high values.
On to `Cc1ccc(NC(=O)CCOc2ccccc2)cc1S(=O)(=O)Nc1ccccc1Cl`, for which the activation was 3.41%. For `O=C(O)Cc1sc(-c2ccccc2)nc1-c1cccs1` the value was 34.7% (active); for `O=C1CN(C(=O)CN2C(=O)NC3(CCCCC3)C2=O)c2ccccc2N1`, -3.02%.

Consider `CCc1c(-c2ccccc2)nc(N)c(C#N)c1-c1cccs1`, for which the activation was 23.2% (active). The same measure for `Cc1cccc(OCc2nnc(SCC(=O)N3CCN(C(=O)c4ccco4)CC3)n2C)c1C`: 4.26%. For `COc1ccc(Cl)cc1C(=O)NCc1cn(C)nc1C` the value was 8.12%. Regarding `COc1ccc(OC)c(C(=O)CSc2nnc(-c3cccs3)o2)c1`, the activation was 10.1%. The same measure for `CC1=CC=CN2C1=NC(=O)CC2(C)C(=O)N(CC(=O)NC1CCCC1)c1ccccc1C` (centres undefined): 1.53%.

With `Cc1ccc(NC(=O)c2ccc(S(=O)(=O)NCC3CCCO3)cc2)cc1C` (centres undefined), the activation is -6.15%.

As to `COCCNC(=O)c1ccc(N2CCC3(CC2)OCCO3)c([N+](=O)[O-])c1`, the activation is -6.47%. For `C=CCNC(=O)CSc1nc2sc(C)c(C)c2c(=O)[nH]1` the value was 6.77%; for `CC(C)NC(=O)CSc1ccccc1C(=O)NCc1ccc2c(c1)OCO2`, -4.93%. The same measure for `CC(=O)NC1C(OCc2ccccc2)OC(COC(C)=O)C(OC(C)=O)C1OC(C)=O` (centres undefined): 4.63%; for `CC(C)CN1CCNC(=O)C1CC(=O)N(C)CC1CCOCC1` (centres undefined): -4.08%; for `CC(=O)NC(Cc1ccc(F)c(F)c1)C(=O)NC1CCN(C(=O)c2ccc(C)cc2)CC1` (centres undefined): -0.89%. Take `O=C(CSCc1cccs1)N1CCCC1`: the activation was -3.94%. Turning to `Oc1ccccc1N1CCN(C(=S)NCc2ccccc2)CC1`, the activation was 6.1%. With `CC(CC(=O)Nc1ccccc1)n1ccnc1` (centres undefined), the activation was 8.08%. For `Cc1ccc(NC(=O)c2ccc(Oc3ncccn3)cc2)cc1` the value was 3.49%; for `CCN(CC)N=Nc1cccc(NC(C)=O)c1`, 6.74%. For `O=C(CSc1ccsc1[N+](=O)[O-])N1CCCCC1`, the activation is 22% (active).

Regarding `Cc1ccccc1-c1n[nH]c(=S)n1/N=C/c1ccc(-c2ccccc2Br)o1`, the activation was 40.9% (active). The same measure for `COc1ccccc1C1/C(=C(/O)c2ccc(C)cc2)C(=O)C(=O)N1Cc1ccco1` (centres undefined): -3.88%; for `Cc1ccc(-c2nc(C)sc2CC(=O)O)cc1`: -0.57%.
